Data as given in PubChem BioAssay.
Activity calls are given as the source filed them.

Legend:
[1] = optical density shifts of acrAB sulA E. coli – strain DRC41, OD650, 48 h, E. coli filamentation inducer project, primary screen (AID 1152); conditions: higher = more signal, called active from +8 up or from −8 down;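 further: E. coli MC1000 strain DRC41 lacking acrAB efflux pump and sulA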
[2] = probe aLefty1 binding on compound microarray – biochemical, small-molecule microarray, 635/667 nm fluorescence, primary screen (AID 1153); conditions: higher = more signal;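 further: score merges spot fluorescence with signal-to-noise ratio from the scanned slide images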
[3] = plasmodial surface anion channel blockers, osmotic lysis – cell-based, P. falciparum Indochina, OD700, 1 h, primary screen (AID 1154); conditions: P. falciparum Indochina infected RBC osmotic lysis, higher = more signal, called active from +8 up or from −8 down
[4] = plasmodial surface anion channel blockers, osmotic lysis – cell-based, P. falciparum Indochina, OD700, 2 h, primary screen (AID 1155);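 further: lysis reports solute entry through the parasite surface anion channel PSAC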; conditions: P. falciparum Indochina infected erythrocytes, higher = more signal, called active from +8 up or from −8 down
[5] = changes in parasitized red cell lysis, either direction – P. falciparum Indochina, OD700, 3 h, PSAC antagonist project, primary screen (AID 1156); conditions: P. falciparum-infected erythrocytes, osmotic lysis, higher = more signal, called active from +8 up or from −8 down
[6] = plasmodial surface anion channel blockers, osmotic lysis – cell-based, P. falciparum Indochina, OD700, 18 h, primary screen (AID 1157); conditions: P. falciparum Indochina infected erythrocytes, osmotic lysis OD700, 18 h; higher = more signal, called active from +8 up or from −8 down
[7] = S6 kinase pathway phospho-S6 level changes – cell-based, A549, cytoblot, luminescence, serum-stimulated, primary screen (AID 1158); conditions: 5 h, higher = more signal;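 further: serum-stimulated A549 lung adenocarcinoma cells; signal is phosphorylated S6 detected by cytoblot immunostaining with HRP secondary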
[8] = target: NADPH oxidase 2 (Homo sapiens) (UniProt P04839); test: compounds shifting NOX2 Amplex Red fluorescence – cell-based, HEK293-NOX2, PMA-stimulated, NOX inhibitor project, primary screen (AID 1159); conditions: 45 min, higher = more signal, called active from +8 up or from −8 down; further: test concentration not given here
NADPH oxidase 2 (Homo sapiens), sequence (P04839 whole entry, looked up): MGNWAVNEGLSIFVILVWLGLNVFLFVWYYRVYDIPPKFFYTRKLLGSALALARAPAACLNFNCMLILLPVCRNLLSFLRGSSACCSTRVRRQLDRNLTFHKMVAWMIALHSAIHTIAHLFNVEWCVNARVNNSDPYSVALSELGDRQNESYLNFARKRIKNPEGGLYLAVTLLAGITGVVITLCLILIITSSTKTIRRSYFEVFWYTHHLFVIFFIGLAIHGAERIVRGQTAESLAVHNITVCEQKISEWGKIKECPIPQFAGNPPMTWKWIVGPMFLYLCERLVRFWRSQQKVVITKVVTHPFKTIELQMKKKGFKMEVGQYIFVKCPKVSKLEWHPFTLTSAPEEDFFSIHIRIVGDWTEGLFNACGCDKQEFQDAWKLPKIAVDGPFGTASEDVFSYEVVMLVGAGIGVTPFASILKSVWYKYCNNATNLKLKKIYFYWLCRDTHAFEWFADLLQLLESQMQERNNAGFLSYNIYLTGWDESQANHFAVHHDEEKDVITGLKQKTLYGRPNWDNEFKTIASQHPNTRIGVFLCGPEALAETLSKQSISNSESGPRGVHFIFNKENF

[9] = target: NADPH oxidase 4 (Homo sapiens) (UniProt Q9NPH5); test: compounds shifting NOX4 Amplex Red fluorescence – cell-based, HEK293-NOX4, tetracycline-induced, NOX inhibitor project, primary screen (AID 1160); conditions: HEK293-NOX4, Amplex Red H2O2 fluorescence, 45 min; higher = more signal, called active from +8 up or from −8 down
NADPH oxidase 4 (Homo sapiens), sequence (Q9NPH5 whole entry, looked up): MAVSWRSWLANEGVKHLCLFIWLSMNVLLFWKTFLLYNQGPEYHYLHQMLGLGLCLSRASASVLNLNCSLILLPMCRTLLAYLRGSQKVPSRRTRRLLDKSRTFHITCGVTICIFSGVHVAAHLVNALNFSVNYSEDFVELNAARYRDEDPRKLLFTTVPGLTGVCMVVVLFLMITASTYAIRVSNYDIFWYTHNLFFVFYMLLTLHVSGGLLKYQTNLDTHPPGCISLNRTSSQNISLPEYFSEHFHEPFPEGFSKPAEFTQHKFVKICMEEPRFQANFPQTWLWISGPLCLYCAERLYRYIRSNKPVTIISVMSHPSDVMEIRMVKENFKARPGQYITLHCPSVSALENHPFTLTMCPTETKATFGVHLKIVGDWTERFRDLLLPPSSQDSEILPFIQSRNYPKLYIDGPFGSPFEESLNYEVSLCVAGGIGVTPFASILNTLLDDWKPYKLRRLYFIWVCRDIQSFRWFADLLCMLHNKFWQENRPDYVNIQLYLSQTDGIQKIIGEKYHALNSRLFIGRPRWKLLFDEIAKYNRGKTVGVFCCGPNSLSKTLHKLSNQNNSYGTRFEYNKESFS

[10] = target: NADPH oxidase 5 (Homo sapiens) (UniProt Q96PH1); test: compounds shifting NOX5 Amplex Red fluorescence – cell-based, HEK293-NOX5, NOX inhibitor project, primary screen (AID 1161); conditions: HEK293-NOX5, ionomycin, 45 min, higher = more signal
NADPH oxidase 5 (Homo sapiens), sequence (Q96PH1 whole entry, looked up): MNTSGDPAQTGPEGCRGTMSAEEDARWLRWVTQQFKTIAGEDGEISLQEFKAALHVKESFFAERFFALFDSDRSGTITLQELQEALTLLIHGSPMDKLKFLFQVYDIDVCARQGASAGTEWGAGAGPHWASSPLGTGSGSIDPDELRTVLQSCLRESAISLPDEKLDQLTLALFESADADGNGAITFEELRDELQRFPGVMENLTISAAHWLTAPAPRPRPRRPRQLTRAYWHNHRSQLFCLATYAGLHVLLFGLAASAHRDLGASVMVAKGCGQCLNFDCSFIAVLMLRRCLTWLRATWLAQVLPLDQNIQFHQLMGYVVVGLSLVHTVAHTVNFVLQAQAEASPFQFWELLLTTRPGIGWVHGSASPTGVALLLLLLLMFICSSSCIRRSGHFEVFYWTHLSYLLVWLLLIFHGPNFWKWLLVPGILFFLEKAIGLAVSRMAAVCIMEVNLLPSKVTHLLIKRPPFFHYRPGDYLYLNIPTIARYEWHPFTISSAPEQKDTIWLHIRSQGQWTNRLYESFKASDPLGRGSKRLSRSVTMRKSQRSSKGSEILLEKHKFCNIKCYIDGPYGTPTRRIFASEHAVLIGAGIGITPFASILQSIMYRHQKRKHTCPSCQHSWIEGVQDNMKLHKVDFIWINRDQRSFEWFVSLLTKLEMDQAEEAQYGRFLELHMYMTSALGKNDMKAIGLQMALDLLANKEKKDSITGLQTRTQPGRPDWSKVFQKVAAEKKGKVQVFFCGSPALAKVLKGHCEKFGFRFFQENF

| Structure (SMILES) | z-score [1] | composite z-score [2] | z-score [3] | z-score [4] | z-score [5] | z-score [6] | z-score [7] | z-score [8] | z-score [9] | z-score [10] |
| --- | --- | --- | --- | --- | --- | --- | --- | --- | --- | --- |
| COC(=O)CC=C[C@@H](C)[C@@H](C=NOC(C)CN1CCCc2nc(C)c(C)cc21)NS(=O)(=O)c1ccc(C)cc1 (stereo not given in full) | 0.364 (inactive) | 0.119 | 2.52 (inactive) | 0.584 (inactive) | 0.201 (inactive) | 0.49 (inactive) | -0.929 | -0.134 (inactive) | 0.283 (inactive) | -0.736 |
| C[C@@H]1C=CCC(=O)OC[C@H](C)C(=O)N[C@@H](Cc2ccccc2)C(=O)OC1 | -0.596 (inactive) | -0.0287 | 0.296 (inactive) | -0.506 (inactive) | -0.307 (inactive) | -1.2 (inactive) | 0.826 | -0.348 (inactive) | -0.928 (inactive) | -0.396 |
| O=C1CCCC=C1C(O)COCc1ccccc1 (stereo not given) | -0.245 (inactive) | -0.194 | 0.782 (inactive) | 0.36 (inactive) | -0.0291 (inactive) | -0.0223 (inactive) | -0.338 | 0.237 (inactive) | 0.733 (inactive) | 0.63 |
| C#CCCCON=C1[C@H]2CCn3c(=O)n(Cc4cc5c(cc4Cl)OCO5)c(=O)n3[C@H]2[C@H](O)[C@@H]2O[C@H]12 | -0.248 (inactive) | -0.101 | 0.649 (inactive) | 0.581 (inactive) | 0.579 (inactive) | 0.035 (inactive) | -0.345 | -0.331 (inactive) | 0.367 (inactive) | -0.275 |
| CC(=O)OC[C@H]1O[C@@H](ON=C(C)C)[C@H](OC(C)=O)[C@@H](OC(C)=O)[C@@H]1OC(C)=O | -1.83 (inactive) | 0.145 | 0.421 (inactive) | 1.12 (inactive) | 0.638 (inactive) | 0.539 (inactive) | 0.152 | 1.27 (inactive) | 0.378 (inactive) | -0.611 |
| C[C@@H](c1ccccc1)N1C(=O)[C@H]2[C@H]3[C@H](O)[C@H](O)CC(=NOCc4ccccc4)[C@@H]3CC[C@H]2C1=O | -1.42 (inactive) | 0.426 | 2.92 (inactive) | 0.117 (inactive) | 0.826 (inactive) | 0.479 (inactive) | -0.547 | -0.666 (inactive) | 0.115 (inactive) | 0.12 |
| CCOC(=O)CCN1C(=O)[C@H]2[C@H]3[C@H](O)[C@H](O)CC(=NNC(=O)OCC)[C@H]3CC[C@H]2C1=O | -0.793 (inactive) | -0.0611 | 3.88 (inactive) | 0.635 (inactive) | 1 (inactive) | 1.07 (inactive) | -0.242 | 0.415 (inactive) | -0.702 (inactive) | -4.72 |
| CCOC(=O)CCN1C(=O)[C@H]2[C@H]3[C@H](O)[C@H](O)CC(=NO[C@@H]4O[C@H](CO)[C@@H](O)[C@H](O)[C@H]4O)[C@H]3CC[C@H]2C1=O | 0.131 (inactive) | 0.493 | -0.266 (inactive) | -0.163 (inactive) | -0.788 (inactive) | -0.0643 (inactive) | 0.199 | 0.444 (inactive) | 0.451 (inactive) | -0.9 |
| COC(=O)[C@@H]1CC[C@H](C)[C@@H](c2ccc(C)cc2)N1C(=O)c1ccc(C=NOC[C@H]2O[C@H](c3ccccc3)C=C[C@@H]2Oc2ccc(OC)cc2)cc1 | 0.229 (inactive) | -0.0236 | 0.639 (inactive) | 1.11 (inactive) | 0.708 (inactive) | 0.44 (inactive) | -0.0476 | 1.65 (inactive) | 0.846 (inactive) | 0.385 |
| COC(=O)[C@H](C)NC(=O)CCC1CC(OC(=O)NCCc2ccc(F)cc2)CC2(CCCC(COC(=O)NCc3ccccc3)O2)O1 (stereo not given in full) | -1.03 (inactive) | 0.0367 | -0.622 (inactive) | -0.694 (inactive) | -0.384 (inactive) | -0.268 (inactive) | 0.788 | 0.0624 (inactive) | -0.0206 (inactive) | 0.519 |
| COc1ccc(-c2cnnc(CCCn3ccnc3-c3ccccc3)n2)cc1 | -0.249 (inactive) | -0.0576 | 26.2 (active) | 9.62 (active) | 0.886 (inactive) | 0.982 (inactive) | -0.714 | 1.27 (inactive) | -0.372 (inactive) | -1.2 |
| CC(C)=NO[C@H](C)c1cn([C@@H]2COC[C@H]2O)nn1 | 0.36 (inactive) | -0.0518 | 0.813 (inactive) | 0.935 (inactive) | 0.627 (inactive) | 0.489 (inactive) | 0.381 | 0.0279 (inactive) | 0.549 (inactive) | 0.595 |
